# Bioassay records (PubChem)
# MOR-DOR inv ag: inverse agonist of human OPRM1-OPRD1 heterodimerization | P35372+P41143 | cell-based MOR-DOR heterodimer luminescence, inverse agonism | inhibition, % at 9.3 µM | actives 0.21% (n = 340,000) | AID 504357; in the data active means inhibition above about 22%, passing the limit was not always enough;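 further: 0% = cells with DMSO and 100% = wells without cells with DMSO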
# HTR5A ag ctr: HTR5A agonism, opioid heterodimer counter-screen. P47898. AID 504692. actives 0.61% (n = 340,000). HTR5A agonist assay, luminescence, cell-based. activation, % at 9.3 µM; in the data active means activation mostly above about 9.5%, no sharp cut-off; inactive means mostly below about 7.6%;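 further: 0% = cells with vehicle only and 100% = reference agonist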
# HTR5A inv ctr: inverse agonist of human HTR5A in OPRM1-OPRD1 counter-screen; P47898; HTR5A cell line, luminescence, inverse agonism; inhibition, % at 9.3 µM; actives 0.083% (n = 340,000); AID 504634; in the data active means inhibition mostly above about 23%, no sharp cut-off; inactive means mostly below about 18%;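 further: 0% = cells with DMSO and 100% = no-cell wells with DMSO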
# MOR-DOR ag: OPRM1-OPRD1 heterodimerization agonism | cells, luminescence | activation, % at 9.3 µM | actives 0.3% (n = 340,000) | AID 504326;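 further: 0% = vehicle-treated cells and 100% = reference agonist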
# MOR-DOR ag conf: OPRM1-OPRD1 heterodimer agonism, confirmation; actives 45% (n = 830); shares compounds with MOR-DOR ag; cells, MOR-DOR heterodimerization, luminescence complementation; activation, % at 9.3 µM;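 further: 0% = vehicle-treated cells and 100% = reference agonist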
# HTR5A ag ctr2: counter-screen for OPRM1-OPRD1 agonists: human HTR5A agonism; HTR5A agonist counterscreen, cell luminescence; shares compounds with MOR-DOR ag; activation, % at 9.3 µM; actives 8% (n = 830); AID 504905; in the data active means activation above about 17%;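 further: 0% = vehicle-treated cells and 100% = reference agonist response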
# The depositor's hits bear a star; i = inactive; / = no result shown; ! = not active in a repeat. Compounds with a hit are over-represented: about 1.1% of the library has one in this group of screens. Unless noted, no stated cut-off is given here; in the data, active means activation above about 18%; inactive means the rest.
SMILES,MOR-DOR inv ag,HTR5A ag ctr,HTR5A inv ctr,MOR-DOR ag,MOR-DOR ag conf,HTR5A ag ctr2
CC(=O)NC(CC(=O)NCC(c1ccco1)N(C)C)c1ccccc1 (stereo not drawn),i,4,-43,195*,226*,-1
CCN(CC(=O)NC1CCS(=O)(=O)C1)c1ccc(S(=O)(=O)N(CC)CC)cc1[N+](=O)[O-] (stereo not drawn),2,2,-13,-1,/,/
CNC[C@H](Cc1ccccc1)NC[C@@H](Cc1cccc2ccccc12)NCCc1ccc(C)cc1,-167,1,-11,30*,4,-1
O=C(NCCc1ccc(Cl)cc1)C1CCC(CNc2nc(=S)[nH]c3ccccc23)CC1 (stereo not drawn),-175,-1,3,33*,36*,10
CCOC(=O)C1=CCN(Cc2ccccc2)CC1,11,5,-14,-2,/,/
Fc1cccc(NCCc2c[nH]c3ccccc23)n1,-26,-3,12,5,/,/
NC(=O)c1cc(-c2csc(NCCc3ccccc3)n2)ccc1O,-102,0,1,19*,20*,-1
COc1ccc(C2Nc3ccccc3C(=O)N2Cc2ccccc2)cc1CSc1ccccn1 (stereo not drawn),-188,0,-2,35*,1,4
O=C(Nc1ncc(Cc2ccc(SC(F)F)cc2)s1)c1ccc(OC(F)F)cc1,-98,1,-42,19*,16,1
Cc1ccc2nc(-c3ccc(SCC(=O)Nc4nnc(C)s4)nc3)[nH]c2c1,-145,12,-31,24*,0,0
CC(C)(C)OC(=O)C[C@H]1C/C=C\C[C@@H](CC(=O)N(CCO)Cc2ccccc2)C(=O)N2CCC[C@H]2COC1=O,14,0,-2,-3,/,/
CCCCCCCCCS(=O)(=O)Nc1cc(C)ccn1,10,5,-13,-2,/,/
COc1ccc(Oc2ccc(C(F)(F)F)cc2N)cc1,-90,-1,-16,18*,8,0
CCN(CC)C1CCN(C(=O)c2cc(COc3ccc(-n4cncn4)cc3)on2)C1 (stereo not drawn),9,7,-11,-2,/,/
COc1ccc(C)cc1NC(=O)CCCN1C(=O)CN(C)C1=O,14,4,-12,-3,/,/
CC(=O)C1=C(c2ccc(Br)cc2)C(=O)c2ccccc2C1=O,-178,11,-28,33*,26*,11
COc1ccc(C)cc1NC(=O)Nc1ccncc1,9,6,-15,-1,/,/
CN1CCN(c2ccccc2/C=C2/C(=O)Nc3ccccc32)CC1,-3,4,-16,1,/,/
CCN1CCN(c2c(S(=O)(=O)c3ccc(C)c(C)c3)cnc3ccc(F)cc23)CC1,-314,-3,8,53*,12,-3
CCOc1ccc(Cl)cc1C1=CC(=O)C[C@H](c2ccc(OC)cc2)C1,5,-6,15,-1,/,/
Cc1ccc(NC(=O)CSc2nc3c([nH]c4ccccc43)c(=O)n2C)cc1,-185,3,-7,31*,-4,1
O=C(COC(=O)CC1CCCC1)Nc1ccccc1[N+](=O)[O-],-35,9,-26,9,/,/
F[B-](F)(F)COCc1ccccc1Br,16,-2,8,-3,/,/
CCc1cccc(CC)c1NC(=S)NCC(c1cccnc1)N(C)C (stereo not drawn),i,-2,14,150*,-2,0
CN(C)S(=O)(=O)c1cccc(COC(=O)c2ccc3c(c2)OCO3)c1,-2,0,22,0,/,/
CNC(=O)c1sc(-c2ccccc2)nc1C,3,1,24,-1,/,/
O=C(NC1CCCN(CCc2ccccc2)C1)c1c[nH]c2ccccc12 (stereo not drawn),9,2,-7,-2,/,/
O=C(COC(=O)c1cc[n+]([O-])cc1)NC(=O)c1ccc(OC(F)F)cc1,2,-2,7,0,/,/
CCC[C@H](CN[C@@H](CNC)[C@H](C)CC)NCCc1cc(C(F)(F)F)cc(C(F)(F)F)c1,-74,7,-9,14,/,/
COc1ccc(C2Nc3ccccc3C(=O)N2c2ccccc2)cc1CSc1ccccn1 (stereo not drawn),-139,0,-3,27*,28*,-2
